In all, about 25,000 sequences were measured (“ln(normalized median fluorescence intensity)”: median about 6.7, highest 2% from about 10 on). Shown is part of a subset that was picked to be rich in the highest values.
Tested on: PfHDP1 homeodomain (GST-tagged)
Assay: gcPBM binding intensity (ln(normalized median fluorescence intensity)); higher = stronger DNA binding
In short: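 An Agilent 4 × 180k array of primer-extended double-stranded 36-bp intergenic genomic probes, with negative controls, was incubated for 1 h with GST-tagged P. falciparum DNA-binding domains expressed in E. coli. Alexa488 anti-GST antibody detected bound protein, scanned at 488 nm. Binding intensity is the highest Masliner-normalised natural-log median intensity across replicate spots of either probe orientation.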

Sequence	gcPBM binding intensity (ln)
AAATAAATCTTATGCACACAAATAATTAATTAAACA [CACACA_site1693]	10.7
TATTTTTGTATATATTTATTCTTATTTTACAGGAAA [TGCATGCA_negctrl_site472]	6.22
TATGCACCCAGACACACACACACAACTAAAAAATAA [CACACA_site2567]	8.1
AAATAATTAGCTATTTGTACATATATACATATTTAT [XGTACX_site4652]	6.37
ATACATAAAATTAAAACACACATTTTATTAAATACG [CACACA_site2167]	6.44
CTTATGTGCATACCTACACACTTACCTATATTTATA [CACACA_site7411]	9.67
AAACAATATTCTCAAGTGCAAAAAGAAAAAAGAAAT	9.37
GAAATTAAATGACATACACACTATATTATAGATTTT [CACACA_site7468]	6.23
ATATTACCCATATATGCACACATTGTAGTTATTTAT [CACACA_site2636]	9.18
ACATTGCACCCGTGCACACATAGAAAAATAATTCTT [CACACA_site409]	10.3
TTTTTTTTTTTTTTTTGTACTCATATCTACTATCAT [XGTACX_site274]	6.44
ATAACAAAAATCCTTGTGCACTATTTTAATAGAGTC	10.5
AGCTAAAATATTTTTGCACACGATTTTTTTTTTTTT [CACACA_site1140]	9.82
TCCTTATATTGGCACACACACACAATAAAATGAAAA [CACACA_site4715]	7.07
TAATAAAAAAAGTGCACACACATAATATTTATATAT [CACACA_site7548]	8.75
CAATTTATTATATATGTGCACATATAATTTTACAAA	10.4
TTATGGTGCAACATTATGCACACCGTTAAATAACTA [CACACA_site3846]	11.4
TCGTACTTGTATTATGCACACATATAATTAAACATA [CACACA_site9089]	10.5
ATATAAATATATTGCACACACAATTATTATTATTAT [CACACA_site7147]	10.7
ATATGCACTTTTTGCACACGTATGAATAACAAAATA [CACACA_site1810]	11.2
AAATATTACATACACGCACACATTAATATATTTAAA [CACACA_site2603]	7.25
AATATATCAAAAATGATGACATAAATATATTAATTT [GTGCAC_negctrl_site530]	6.13
TATATATTTTCTTTTGCACACTGTTTTCCTTTTTTT [CACACA_site2739]	10.2

Sequence	gcPBM binding intensity (ln)
ACATAAATAAATTAATGTACATATATATTTGTATAT [XGTACX_site3160]	6.32
AAAATTAGGTATATATGTACATATATAAATATATAT [XGTACX_site3555]	6.8
TTTTTTATTTTATTTTTTTCTGCTTATCCACATTAG [XGTACX_negctrl_site108]	6.48
CAATATATTATATGGGTGCAAACCACATATAAATAA	8.55
TATATCAAAATACATACACACATTTGTATTTACATT [CACACA_site5485]	6.58
TATGGAAGAAAATATACACACAAAAAAAAAAAATGT [CACACA_site1486]	6.58
TTTTTTCATATAAATACATGCACACAAAAATATCAA [TGCATGCA_site602]	8.53
TGTATTAAATTTTGAACACACAAAATAAAACATATA [CACACA_site1672]	6.54
TATCGAGCCATTTTTACATGCAATTATACATAATTT [TGCATGCA_site987]	6.73
TTCAAGATTTATTATACACACATATTAATATATATA [CACACA_site573]	6.83
ACAACAAAAATAAGCACACACAAATATACATACATA [CACACA_site7664]	6.55
TTTTGTTATTTTTGTATGCACTACATATTATTATAT	8.89
TATTTTTATTATATGGTGCATATATACATACATATA	9.96
AAAAGATAATTATGCACACACACACCCAGACACAAC [CACACA_site5428]	10.4
GACTCATTAAGGATTATTCCTAATGATCAAAAGAAC [CACACA_negctrl_site515]	6.54
TAAAATAGAAATATATGTACATATATATATGTATAT [XGTACX_site4134]	6.4
GGTATAATAATATATAGTACACACAAAAATGGAAGT [XGTACX_site7058]	7.5
ATTCTATTCTCCTTCACACACAAAAATATTTCATCA [CACACA_site2360]	6.98
AGTGCATAATATTTATGTACGTATCACATATATTTT [XGTACX_site5166]	10.7
CACATATATATGTGTGCATGTTGTATTATATATTTA [TGCATGCA_site632]	8.72
TTTTTATTGCAATACTTATATTTTTTTATGATTAAA [TGCATGCA_negctrl_site147]	10.1
TTATGATAATTTTGCACACACTTAGGAAAAATTATG [CACACA_site4949]	10.9
CCCATGCATTTTTGCACACACATATATATATAAATA [CACACA_site1430]	10.8

Sequence	gcPBM binding intensity (ln)
GCAAGGTCCACACTGGTGCATTAAAAATAAAATATA [GTGCAC_site9956]	10.4
AGCTCTTGTCATTTTGCACACACACCCGTATAGGTT [CACACA_site3056]	10.3
TATATATATATATATATATATATGTATGTGCATTTA [TGCATGCA_negctrl_site53]	11.2
TTTACATTTATGTGCACACATTCCATTTGAAAGTAA [CACACA_site1953]	10.9
CCTTTCCTTTTATAAGTGCATATAACAAATGTATAC [GTGCAC_site9872]	8.03
TATATATATTTTTGTGTGCACTATAATATGAAAATA	10.3
TATTTATTGTGACACTTTTATTATTTTATGATAAAA [CACACA_negctrl_site37]	6.6
TAACTTAATATTAATGCACACAATTTATATATATAT [CACACA_site3903]	10.4
TATTAATGCAAATGTTATATGTGCATACATAAATGT [CACACA_negctrl_site790]	10.9
CAAACAATTAAACAAACACACATATACATGTATATA [CACACA_site2060]	6.54
GATAATAATAAACAACCACACACAAAAAAACAAAAA [CACACA_site9074]	7.01
TTCCAAAAAATTATTACACACATATGGGCACATATA [CACACA_site679]	6.54
AATTATGGGGAAAAGACACACATATATATATATATA [CACACA_site2589]	9.35
ATATATATTTATATATATATATATATATATATGTAT [GTGCAC_negctrl_site220]	7.92
TCACTTTTTATTAAATGTACATGCTTTCATTTTCAT [XGTACX_site8139]	6.78
TTTGATCGATGGATTTAACACACAAAAAAAAAAAAA [CACACA_site9279]	6.32
TTTAGTGAGTTTGTTGTGCACTGAAAAAATTACAAT	10.4
ACAGAATACATATACACACATACAAAAAAGTGCATA [CACACA_site987]	7.81
TTCATGCTTATATGTGCACACACAAAAGAAAAGAAA [CACACA_site1656]	10.8
TTATGTTGTAAATGCACACATACATATACGCAGTTT [CACACA_site3015]	9.92
TATACATATGTATGCACACATACATACACATAGAAT [CACACA_site3480]	9.51
TTCCCAACATGATATTGTACATTTAATTATAATTAA [XGTACX_site7029]	7.08
TATTCTAGTCTGCTTACACACATATTTATATTTATA [CACACA_site7432]	7.53

Sequence	gcPBM binding intensity (ln)
TATATTATATGTATTGCACACCTTCAACAACTACTT [CACACA_site8121]	10.5
AAAGTAAAAAAAAAAACATGCACATATTTACTTTAT [TGCATGCA_site849]	7.94
ATATATTTTTTAAACACACACATAAATATTTGTGTA [CACACA_site2879]	6.8
GTATCAATAAAAAACAGTACATATATAATATATTTA [XGTACX_site1083]	6.24
AAGTTTTCTTAAAATTGTACTTTTCAAAAATAATCT [XGTACX_site277]	5.83
TTTTCTCTAAAAAGGTGTACAACTAATAATGCACTG [XGTACX_site6074]	10.6
TCAATTAGACGAAAATGTACATATGTATATATTTTT [XGTACX_site5027]	6.25
AAATATTACATTTGTTAAATAATATGTTATACATAA [XGTACX_negctrl_site484]	5.89
TATCTGTATTTATTCACACATATAAAATATAATTAA [CACACA_site5560]	6.36
GTATTCATTCCTTGAGTGCAATTGCAATAAATAAAA	10.7
CCATTAAGACACATTGCACACGTGCACCCATAGAAA [CACACA_site4388]	10.2
ATTTTAAATGTTATGCGTACATATTAATCCTACTTA [XGTACX_site1344]	6.69
TATTATATATCAAAATGTACATTAATTTGAGTAATT [XGTACX_site5434]	6.37
AAAATATAAATTCATGTGCACATATATATTTTGTTA [GTGCAC_site9782]	10.7
ATCTAAAAATTTTACGCACACAAGTAAAAAAAAAAA [CACACA_site2485]	7.14
TTAATGTTATATGTGTGTACATATAAGTTTAGTAAA [XGTACX_site4651]	6.53
TTTTTTAAATTTAAAGTGCATTATTATATATTTGTA	8.5
ATTTATATTAAAAGTGTGCACTTTTTTTTTTTTTTT	8.1
TATAAATTTGTTGTTGCATGCAGTATACCAAAAAAA [TGCATGCA_site445]	7.18
TTGTTCGATATATGCACACAGTTTTGTTATTTTTCC [CACACA_site4972]	9.91
AAAATACATAAACACACACACACACCGATATATATA [CACACA_site9186]	7.14
AAATAAAATCATAATGTGCGCATATAAATTTGTAGG [GTGCAC_site9662]	8.1
TACCAAAAAAAAAAAAATAAAAATAAAAAAAAAAAT [CACACA_negctrl_site1714]	6.27

Source: the supplement of paper PMC11417369
